This is an account of results in PubChem BioAssay (NCATS).

Each structure is given as a SMILES string. Inconclusive results are not listed. A call without a number means that no potency is given here. Activity calls are given as the source filed them. The call rests on the fitted dose curve; in most records, active means well fitted inhibition curve with a large enough effect; inconclusive means small, poorly fitted or top-dose-only effect; inactive means flat fitted curve, though single readings scatter.

The target of this experiment is Calcium and integrin-binding protein 1 (Homo sapiens) (UniProt Q99828). The experiment in a line: Primary qHTS for Identification of Calcium Integrin Binding Protein 1 (CIB1) Competitor (AID 1508620).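 Further: GST tagged CIB1 binding a fluorescein labelled alphaIIb integrin peptide tracer; top concentration of the series differs between compounds.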 The conditions noted are these: CIB1-GST / FITC-alphaIIb peptide fluorescence polarization; series mostly up to 114 µM. A digest of the protocol: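 Fluorescence polarization competition: CIB1-GST (1 uM final) preincubated with compound 15 min at room temperature, then FITC-labeled alphaIIb peptide (100 nM final) added for another 15 min. Polarization read at Ex 480/Em 540.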
Sequence of Calcium and integrin-binding protein 1 (Homo sapiens) (Q99828 whole entry, looked up): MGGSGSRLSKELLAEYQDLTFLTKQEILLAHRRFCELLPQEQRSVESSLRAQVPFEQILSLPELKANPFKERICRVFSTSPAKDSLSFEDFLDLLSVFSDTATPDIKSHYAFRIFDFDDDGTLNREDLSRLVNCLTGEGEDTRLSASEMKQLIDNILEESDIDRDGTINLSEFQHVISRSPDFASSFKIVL

`O=C(NCC#CCSc1nnc(-c2cccc3ccccc23)o1)c1cccs1`: the Potency result is “inactive”.

For the compound `CCc1ccccc1C(=O)N1CCc2cc(-c3nc(NC(=O)Cc4ccc5c(c4)OCO5)sc3C)ccc21`, the Potency entry was “inactive”. To `O=C(Nc1ccc2c(c1)OCCO2)c1ccc(-c2nc3ccccc3[nH]2)cc1` belongs “inactive”; to `CCN(CC)c1ccc(NC(=O)CN(C)Cc2c(O)ccc3ccccc23)cc1`, “inactive”. `COc1ccc(-c2nnc(NC(=O)Nc3ccc4ccccc4c3)s2)cc1OC`: the Potency result is “inactive”. Then `O=C(Cn1nc(-c2ccc(C(F)(F)F)cc2)ccc1=O)NCCc1ccccc1`, with “inactive”; and `COc1ccc(NC(=O)c2ccc(-c3nc4ccccc4[nH]3)cc2)cc1OC`, with “inactive”. For `Cc1cccc(-c2ccc3ncnc(NCc4cc(C)cs4)c3c2)c1`, the Potency result is “inactive”. For `FC(F)(F)c1ccccc1-c1nc(NCc2ccc(Cl)c(Cl)c2)c2ccccc2n1`, the Potency result was “inactive”.

Turning to `Cc1ccnc(NC(=S)N2CCN(c3cccc(C(F)(F)F)n3)CC2)c1`, the Potency result was “inactive”. To `C[C@@H](O)c1ccc(-c2ccc3ncnc(NCc4cccs4)c3c2)o1` belongs “inactive”; to `COc1ccc(C2Nc3ccccc3C(=O)N2Cc2ccco2)cc1COc1c(C)cc(NC(C)=O)cc1C` (stereo not given), “inactive”. To `Fc1cccc(CNc2ncnc3ccc(-c4cccnc4)cc23)c1` belongs “inactive”.

As for `O=C1CCc2cc(S(=O)(=O)Nc3ccncc3)ccc2N1`, the Potency result is “inactive”. Take `COc1cccc(C2=Nn3c(nnc3-c3ccc(OC)c(OC)c3)SC2)c1`: the Potency entry was “inactive”. Then `COc1ccc(NS(=O)(=O)c2ccccc2)cc1NS(=O)(=O)c1ccccc1`, with “inactive”; and `Cc1ccc(NS(=O)(=O)c2ccc3c(c2)N(C)C(=O)CO3)cc1C`, with “inactive”. To `CC(=O)Nc1oc(-c2cccc3ccccc23)nc1C#N` belongs “inactive”; to `O=C(O)c1ccc(-n2cccc2/C=C2\SC(=O)N(Cc3ccccc3Cl)C2=O)cc1`, “inactive”; to `Cc1noc(-c2sc3c(c2-c2nc4ccccc4s2)CCNC3)n1`, “inactive”.

For `c1nc(NCC2CCCC2)c2cc(-c3ccc4c(c3)OCO4)ccc2n1`, the Potency result was “inactive”. To `CNc1nc(-c2cccc3ccccc23)ccc1C#N` belongs “inactive”; to `Cc1ccc(-c2ccc(=O)n(CC(=O)N(C)[C@@H](C)c3ccccc3)n2)cc1`, “inactive”. To `Cc1c(P(=S)(c2ccccc2)c2ccccc2)[n+]2ccccc2n1CCCCCc1ccccc1` belongs “inactive”; to `CCOC(=O)/C=C/c1cc(F)c(S(=O)(=O)N2CCN(S(=O)(=O)c3ccc4c(c3)OCCO4)CC2)cc1F`, “inactive”; to `COc1ccc(Cn2ncc3c4sc(C)cc4n(C)c3c2=O)cc1F`, “inactive”. To `Cc1cccc(-c2ccc3ncnc(NCc4cccc(F)c4)c3c2)c1` belongs “inactive”; to `N#Cc1ccc(-c2ccc(NC(=O)c3cccs3)cn2)cc1`, “inactive”; to `Oc1ccc(CNc2ccc(F)cc2Cl)c2cccnc12`, “inactive”. `O=[S+]([O-])(NCC#CCSc1nnc(-c2cccc3ccccc23)o1)c1ccc(F)cc1`: the Potency entry is “inactive”. Then `CCOC(=O)C1CCN(c2ccc(NCc3ccc(-c4ccc(C#N)cc4)o3)cc2)CC1`, with “inactive”; and `Cc1cc(NS(=O)(=O)c2ccc(NC(=O)Cc3ccccc3)cc2)no1`, with “inactive”; and `Fc1cnc(-c2ccccc2C(F)F)nc1NCc1ccc(-n2ccnn2)cc1`, with “inactive”. On to `COc1cccc(C2c3c(ncn(-c4ccc(F)cc4)c3=N)Oc3ccc4ccccc4c32)c1` (stereo not given), for which the Potency entry was “inactive”.

As for `N#Cc1ccc(-c2ccc(CNc3ccc(N4CCOCC4)cc3)cn2)cc1`, the Potency entry is “inactive”.

With `N#Cc1ccc(-c2ccc(-c3nc4ccccc4c(=O)[nH]3)o2)cc1`, the Potency result is “inactive”. Turning to `Cc1ccc2nc3sc(C(=O)Nc4ccncc4)cc3cc2c1`, the Potency result is “inactive”. Then `CN(CC1CCCO1)c1ncnc2ccc(-c3ccc4c(c3)OCO4)cc12` (stereo not given), with “inactive”; and `COc1cc(O)c(C(CC(=O)N2CCCC(C#N)C2)c2ccc3c(c2)OCO3)c(OC)c1` (stereo not given), with “inactive”; and `O=C(OCC#CCNc1nnc(-c2cccc3ccccc23)o1)c1cccs1`, with “inactive”. Regarding `O=C1CCCC2=C1C(c1[nH]ncc1Cl)NC(=NCc1ccncc1)N2` (stereo not given), the Potency entry is “inactive”.

With `COc1cccc(NC(=S)N2CCN(c3ccc(Cl)cc3Cl)CC2)n1`, the Potency entry is “inactive”. For `COc1cccc(C2c3c(ncn(-c4ccncc4)c3=N)Oc3ccc4ccccc4c32)c1` (stereo not given), the Potency result was “inactive”.

Turning to `COc1ccc(C(=O)N(Cc2ccccc2)Cc2ccccc2)cc1COc1ccc(NC(C)=O)cc1`, the Potency result is “inactive”. Then `O=c1c2[nH]c3cc(Br)sc3c2cnn1Cc1ccccc1F`, with “inactive”. To `S=C(NCCCc1cnc[nH]1)NCCCN(Cc1ccc(Cl)cc1)c1ccc(Br)cn1` belongs “inactive”.

For `O=S1(=O)Nc2c(ccc3cccnc23)-c2ccccc21`, the Potency entry was “inactive”. To `CCC(=O)NC(c1cc(Cl)c2ccccc2c1O)C1CC1` (stereo not given) belongs “inactive”; to `O=C1CCc2cc(Cl)c(S(=O)(=O)Nc3ccc(Cl)c(Cl)c3)cc2N1`, “inactive”; to `Cc1csc(CNc2ncnc3ccc(-c4ccccc4Cl)cc23)c1`, “inactive”. To `CCCCN1C(=O)c2ccccc2NC1c1ccc(OC)c(COc2ccc(NC(C)=O)cc2)c1` (stereo not given) belongs “inactive”. To `Cc1c(-c2ccccc2)no[n+]1[O-]` belongs “inactive”; to `CN1CCCC1CCNc1ncnc2ccc(-c3ccc4c(c3)OCO4)cc12` (stereo not given), “inactive”. Take `O=C(O)c1ccc2c(c1)C(=O)N([C@]1(C(=O)O)CC1c1ccccc1)C2=O` (stereo not given in full): the Potency result was “inactive”. Then `O=S(=O)(c1ccc2c(c1)OCCO2)C1CCN(S(=O)(=O)c2c(F)cccc2F)CC1`, with “inactive”. To `CCOC(=O)C1CCN(C(=O)CNC(=O)Nc2ccccc2Cl)CC1` belongs “inactive”. Then `Cc1cc2c(s1)c1cnn(Cc3cccc(C(F)(F)F)c3)c(=O)c1n2C`, with “inactive”; and `NC(=O)C1CCN(c2nc(-c3ccc4c(c3)OCCCO4)cs2)CC1`, with “inactive”. Regarding `Cc1ccc(NS(=O)(=O)c2ccc3ccccc3c2)cc1C`, the Potency result was “inactive”. To `Cc1ccc(S(=O)(=O)Nc2cccc3ccc[n+](C)c23)cc1` belongs “inactive”; to `NC(N)=NCCC[C@H](NC(=O)CNC(=O)c1ccccc1)C(=O)Nc1cc(C(F)(F)F)ccc1Cl`, “inactive”; to `Cc1ccc(OCCn2c(CCNC(=O)c3cccc(N)c3)nc3ccccc32)cc1`, “inactive”. Then `COc1cccc(NC(=S)N2CCN(c3ccc4ccccc4n3)CC2)n1`, with “inactive”; and `CC(C)(C)C(=O)N1CCN(c2cccc(Nc3nn4c(=O)c5ccccc5nc4s3)c2)CC1`, with “inactive”; and `COc1cccc(Cn2ncc3c4sc(Br)cc4n(C)c3c2=O)c1`, with “inactive”. Then `COc1ccc(-c2nnc3n2N=C(c2cccc(OC)c2)CS3)cc1`, with “inactive”; and `COC(=O)c1sc2c(c1-c1nc3ccccc3s1)CCNC2`, with “inactive”. Consider `Cc1cc(-c2nnc3n2CCCCC3)c(C)n1-c1ccc([N+](=O)[O-])cc1`, for which the Potency entry is “inactive”. Consider `Cc1c(P(=S)(c2ccccc2)c2ccccc2)c2ccccc2n1C(=O)Cc1ccccc1`, for which the Potency result was “inactive”.

Take `CCOc1ccc(COc2ccc(-c3nc4ccccc4[nH]3)cc2)cc1`: the Potency result is “inactive”.
